Compounds with a hit are over-represented: about 3.4% of the library has one in this group of screens.
USP28 block = inhibitors of human USP28 deubiquitinase; Ubiquitin carboxyl-terminal hydrolase 28 (Homo sapiens), Q96RU2; actives 3% (n = 47,000); purified USP28, Ub-rhodamine cleavage fluorescence, 30 min; inhibition, % at 25 µM
Target sequence (Q96RU2 whole entry, looked up): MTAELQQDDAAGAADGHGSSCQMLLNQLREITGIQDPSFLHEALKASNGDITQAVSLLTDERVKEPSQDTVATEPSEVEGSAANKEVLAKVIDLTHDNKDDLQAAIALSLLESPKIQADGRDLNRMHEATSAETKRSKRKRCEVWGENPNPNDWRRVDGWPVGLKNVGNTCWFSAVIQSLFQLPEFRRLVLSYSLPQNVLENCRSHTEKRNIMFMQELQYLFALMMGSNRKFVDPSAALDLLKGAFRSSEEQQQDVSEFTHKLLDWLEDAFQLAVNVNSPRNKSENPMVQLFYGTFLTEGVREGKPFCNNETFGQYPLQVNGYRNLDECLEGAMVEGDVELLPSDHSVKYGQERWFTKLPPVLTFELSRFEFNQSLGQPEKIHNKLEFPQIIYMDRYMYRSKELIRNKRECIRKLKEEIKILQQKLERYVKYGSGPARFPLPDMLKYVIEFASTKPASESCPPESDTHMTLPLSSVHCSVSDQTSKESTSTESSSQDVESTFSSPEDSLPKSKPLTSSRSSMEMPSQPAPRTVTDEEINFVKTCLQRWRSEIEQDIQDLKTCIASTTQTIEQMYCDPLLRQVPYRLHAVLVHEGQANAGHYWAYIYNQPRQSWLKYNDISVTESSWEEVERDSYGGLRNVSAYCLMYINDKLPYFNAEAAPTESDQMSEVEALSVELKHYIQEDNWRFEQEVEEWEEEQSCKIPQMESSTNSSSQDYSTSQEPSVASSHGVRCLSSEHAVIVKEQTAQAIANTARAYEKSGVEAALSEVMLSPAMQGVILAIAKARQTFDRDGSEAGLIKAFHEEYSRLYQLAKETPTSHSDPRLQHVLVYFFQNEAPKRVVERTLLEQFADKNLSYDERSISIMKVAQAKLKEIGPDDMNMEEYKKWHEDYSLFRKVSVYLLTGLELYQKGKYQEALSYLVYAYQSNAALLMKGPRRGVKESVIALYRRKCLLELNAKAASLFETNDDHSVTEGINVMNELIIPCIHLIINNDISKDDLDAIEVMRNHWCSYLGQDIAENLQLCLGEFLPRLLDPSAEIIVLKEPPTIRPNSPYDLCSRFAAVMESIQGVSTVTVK
OTUD3 block = inhibitors of human OTUD3 deubiquitinase; OTU domain-containing protein 3 (Homo sapiens), Q5T2D3; purified OTUD3, Ub-rhodamine fluorescence, 2 h; inhibition, % at 25 µM; actives 0.7% (n = 47,000)
* marks the source's active call; other numbers are inactive results; . = not tested or not shown. Rule as the data show it: active = inhibition above about 30%; inactive = the rest.

SMILES | USP28 block | OTUD3 block
CC1Oc2ccc(NC(=O)c3cccc(S(=O)(=O)N4CCc5ccccc5C4)c3)cc2NC1=O (stereo unspecified) | 10.4 | -5.8
Cc1c(C#N)c2ccccc2n1CC(=O)NCC1CCCO1 (stereo unspecified) | -7.5 | -11.6
Cc1cc(Nc2cccc(Cl)c2)n2nc(-c3cccnc3)nc2n1 | 19.7 | -0.5
Cc1cc(Br)ccc1NC(=O)CSc1nc2c(cc1C#N)C(=O)CCC2 | -9.1 | -4.0
Cc1ccc(C)c(-c2cc3c(=O)n(Cc4noc(CN5CCCCC5)n4)ccn3n2)c1 | 70.5* | -15.3
O=c1cc(CSc2nnnn2-c2ccccc2)nc(N2CCN(c3ccccc3)CC2)[nH]1 | -13.1 | -6.9
CC(NC(=O)CSc1nc2ccccc2[nH]1)c1ccc2c(c1)OCO2 (stereo unspecified) | 1.8 | -0.4
O=C(CSc1nnc(NC(=O)c2ccc([N+](=O)[O-])cc2)s1)Nc1ccc(Br)cc1 | 13.1 | 10.6
CCCCCCCC/C=C\CCCCCCCC(=O)O | 2.4 | -2.1
COc1cccc(CN2CCC3(CC2)OC(C(=O)Nc2ccccc2)Cn2ccnc23)c1 (stereo unspecified) | 1.4 | 9.0
COc1ccc(NC(=O)C2[C@@H]3C(=O)N(C4CCCCC4)C(=O)[C@@H]3[C@H]3c4ccccc4C=CN23)cc1 (stereo partly specified) | 13.0 | -5.1
CC(=O)c1ccc(N2CCN(C(=O)CSc3cc(=O)n(C)c4ccccc34)CC2)cc1 | -18.5 | -32.1
Cc1cnn(CC2CCCN2Cc2csc(-c3ncccn3)n2)c1 (stereo unspecified) | -28.6 | -30.3
Cc1cccc(C(=O)Nc2nc3c(s2)CCC3)c1 | 38.1* | 14.5
COc1ccc(CCNc2nc3cc(C)nn3c3ccccc23)cc1OC | -17.7 | -20.9
COc1cccc2cc(C(=O)Nc3nc4c(s3)COCC4)oc12 | 7.1 | 9.5
Cn1c(C(=O)NCCc2ccc(S(N)(=O)=O)cc2)cc2sc(Cl)cc21 | 41.5* | -15.0
O=C(NCCc1ccco1)c1ccc(N2CCOc3ccccc32)s1 | 21.8 | 13.7
CNc1nc(C2CCCNC2)nc2c1CCN(CCc1ccccc1)C2 (stereo unspecified) | . | 4.0
O=C(NC1CCCC1)C1CC(=O)N(c2cccc(-c3noc(-c4cccs4)n3)c2)C1 (stereo unspecified) | -1.4 | 0.4
Cc1ccc(NC(=O)COc2ccccc2-c2noc(-c3cccc(F)c3)n2)cc1 | -3.0 | 0.3
Cc1ccc(NC(=O)c2ccc3c(c2)N(S(C)(=O)=O)CC3)cc1 | 49.5* | 0.0
O=C(Nc1cccc(S(=O)(=O)N2CCCC2)c1)c1ccc2c(=O)n3c(nc2c1)CCCCC3 | 61.6* | 1.0
c1ccc2c(c1)ccc1nnc(-c3ccc4c(c3)OCO4)n12 | 60.5* | 20.0
Cc1cc(C)c(NC(=O)CSC2=C(C#N)C(c3ccc(C)o3)C3=C(CCCC3=O)N2)c(C)c1 (stereo unspecified) | 31.4* | 11.2
SMILES | USP28 block | OTUD3 block
CC1=NS(=O)(=O)N(C)C=C1C(=O)OCc1cccc(F)c1 | -222.3 | -136.4
Cc1ccc(NC(=O)c2c(O)c3cnn(C)c3[nH]c2=O)cc1C | -1.7 | 0.8
O=C(c1ccc(Cl)cc1)c1c[nH]cc1-c1cccc(Br)c1 | -14.4 | -6.7
O=C(Nc1nc2c(s1)CCCC2)c1cccc(Br)c1 | 19.3 | -1.4
CCN1C(=O)CCCC12CCCN(C(=O)c1ccc(Cl)cc1)C2 (stereo unspecified) | 7.4 | 10.6
Cc1cc(C(=O)N2CC(C(=O)Nc3ccc4c(c3)OCCO4)C2)no1 | 4.7 | -9.1
Cc1cc(NC(=O)COc2ccc(F)c(Cl)c2)no1 | 40.2* | 9.3
Cc1c(C#N)c2ccccc2n1CC(=O)NCc1ccc2c(c1)OCO2 | 32.1* | -27.3
CCOc1ccccc1C(=O)Oc1ccc2c(C)cc(=O)oc2c1 | 7.6 | 2.1
O=C(CSc1ccc2ccccc2c1)Nc1ccc2c(c1)OCCCO2 | 21.4 | 1.1
O=C(NC1CCCC1)C1(c2cccc(F)c2)CC1 | 6.8 | 9.0
COc1ccccc1-c1noc(Cn2cnc3c(nnn3Cc3ccc(F)cc3)c2=O)n1 | 3.5 | -2.1
COc1c(O)cc(CC(=O)O)c(C(C)=O)c1O | 78.7* | 78.0*
Cc1cc(NC(=O)c2[nH]nc3c2CCc2ccccc2-3)no1 | 12.2 | -10.0
CS(=O)(=O)N1CC(C(=O)N2C[C@@H](O)[C@H](N3CCOCC3)C2)C1 | 0.3 | 7.9
Cc1cccc(-c2c(NC(=O)c3ccc(Cl)cc3Cl)n(C)c3ccccc3c2=O)c1 | 9.4 | 10.3
O=C(Nc1cc(-c2cccnc2)no1)c1ccc2c(c1)OCO2 | 17.7 | 6.7
Cc1cnc(C(=O)N2CCC[C@@H]3NC(=O)c4ccccc4OCC/C=C/C[C@@H]32)cn1 | 45.0* | 8.9
CC(C)CCN1C[C@H]2CCN(C(=O)Cc3ccccc3)CC[C@H]2S1(=O)=O | -12.0 | -3.4
Cc1nnc(NC(=O)CCc2nc(-c3ccc(C)n(C(C)C)c3=O)no2)s1 | -5.1 | -3.1
Cn1c(=O)c2ccc(C3CCN(Cc4cccnc4)C3)nc2n(C)c1=O (stereo unspecified) | 2.3 | 2.0
O=C(COC(=O)Cn1cnc2ccccc21)Nc1ccc2c(c1)OCCO2 | 55.6* | 2.0
CCn1c(=O)c(CCC(=O)NCc2ccc(OC)cc2)c(C)c2c(C)nn(-c3ccccc3C)c21 | 56.2* | 24.4
Cc1nn(-c2ccc(Cl)cc2)c2[nH]c(=O)c(CNCc3cccs3)cc12 | -68.5 | -50.5
Cc1cc(NC(=O)CSc2nnc(CNC(=O)COc3ccc(Cl)cc3)o2)no1 | 0.5 | 1.2
SMILES | USP28 block | OTUD3 block
CC(C)=CCc1cccc2c(C3=C(O)C(=O)C(c4c[nH]c5c(CC=C(C)C)cccc45)=C(O)C3=O)c[nH]c12 | 51.9* | 30.8*
O=C(Nc1ccc2c(c1)OCO2)c1cnc(N2CCOCC2)nc1 | 16.7 | 0.3
O=C(Nc1cccnc1)c1ccc(Oc2ccccc2)cc1 | 43.5* | 2.5
CCOc1ccc(NC(=O)Cn2c(=O)n(CCCCCC(=O)NCc3ccc(F)cc3)c(=O)c3sccc32)cc1 | 21.4 | 31.9*
Fc1ccccc1-c1nnc(SCc2ccccc2)n1Cc1ccccc1 | 63.8* | 34.8*
Cn1cc(C(=O)NCc2ccccc2F)c(S(=O)(=O)N2CCCCC2)n1 | -14.4 | -0.9
O=C(C1CCCN(S(=O)(=O)N2CCCCCC2)C1)N1CCN(c2ccccc2F)CC1 (stereo unspecified) | -8.8 | 0.6
Cc1ccccc1C(=O)NCCn1cc(SCC(=O)N2CCOCC2)c2ccccc21 | 10.1 | 0.4
O=C(C1CCCN(S(=O)(=O)N2CCOCC2)C1)N1CCN(c2ccccn2)CC1 (stereo unspecified) | 9.8 | 15.0
CCC/C=C\C#CC/C=C\CCCCCCCC(=O)O | 69.1* | 57.6*
O=C(Cn1c(=O)n(CC2CCC(C(=O)NC3CCCC3)CC2)c(=O)c2ccccc21)NCCC1=CCCCC1 (stereo unspecified) | 1.5 | 22.4
O=C(Nc1ccc2c(c1)OCO2)c1ccc(CN2CCc3ccccc3C2)cc1 | 30.5* | 0.3
O=C(NCC1CCCO1)c1ccccc1N1C(=O)[C@@H]2Cc3c([nH]c4ccccc34)C(c3ccccc3)N2C1=O (stereo partly specified) | -87.7 | -82.9
Cc1ccccc1-c1nnc2sc(COc3ccc(Cl)cc3)nn12 | 52.7* | 36.9*
C=C1C(=O)OC(CCCCC)C1C(=O)O (stereo unspecified) | 35.9* | 2.5
Nc1ccc(SCc2nnc(-c3cccc(F)c3)o2)cc1 | 24.3 | 10.5
Cc1ccc(CSc2nnc(C3CCNCC3)o2)cc1 | 32.4* | 11.8
COc1ccc(CC(=O)N2CCc3cc(-c4noc(C)n4)ccc32)cc1 | 33.0* | 7.6

Screens (PubChem)
